Compounds with a hit are over-represented: about 4.6% of the library has one in this group of screens.
IL1B cytotox = HUVEC cytotoxicity counter-screen, IL-1B stimulated; HUVEC cell count loss, Hoechst imaging; cell count reduction, % at 2 µM; 94,000 compounds, 0.41% hits; AID 845;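 active = cell count reduction more than 3 SD above the screen-wide mean, cut at about 70% in these data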
sEH inh = blocks human soluble epoxide hydrolase activity; 91,000 compounds, 0.34% hits; recombinant human sEH enzymatic activity assay; inhibition, % at 2 µM; in the data active = inhibition above about 80%
sEH activator = soluble epoxide hydrolase (human) activation | P34913 | purified human sEH enzymatic activity, activator screen | activation, % at 2 µM | 91,000 compounds, 0.04% hits | AID 717; in the data active = activation above about 37%
IL1B NFkB inh = blocks IL-1B driven NFkB nuclear translocation in HUVEC cells; HUVEC IL-1B NFkB p65 nuclear translocation imaging; inhibition, % at 2 µM; 94,000 compounds, 0.43% hits; AID 796;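 active = inhibition above about 30% together with a positive call from visual inspection of the well image, limit read from the data; inconclusive = inhibition above a set limit but visual check negative; inactive = inhibition not above a set limit, visual check negative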;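 note: nuclear over cytoplasmic p65 intensity ratio measured by imaging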
Cav3 T inh = blocks human Cav3.2 T-type calcium channel | O95180 | Cav3.2-expressing cells, Fluo-4 calcium fluorescence FDSS; active compounds read low | B-score at 10 µM | 100,000 compounds, 4% hits;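 active = single-dose well whose peak fluorescence ratio is a statistical outlier from its plate by either plate-standardised score or position-corrected B-score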
Target sequence (O95180 whole entry, looked up): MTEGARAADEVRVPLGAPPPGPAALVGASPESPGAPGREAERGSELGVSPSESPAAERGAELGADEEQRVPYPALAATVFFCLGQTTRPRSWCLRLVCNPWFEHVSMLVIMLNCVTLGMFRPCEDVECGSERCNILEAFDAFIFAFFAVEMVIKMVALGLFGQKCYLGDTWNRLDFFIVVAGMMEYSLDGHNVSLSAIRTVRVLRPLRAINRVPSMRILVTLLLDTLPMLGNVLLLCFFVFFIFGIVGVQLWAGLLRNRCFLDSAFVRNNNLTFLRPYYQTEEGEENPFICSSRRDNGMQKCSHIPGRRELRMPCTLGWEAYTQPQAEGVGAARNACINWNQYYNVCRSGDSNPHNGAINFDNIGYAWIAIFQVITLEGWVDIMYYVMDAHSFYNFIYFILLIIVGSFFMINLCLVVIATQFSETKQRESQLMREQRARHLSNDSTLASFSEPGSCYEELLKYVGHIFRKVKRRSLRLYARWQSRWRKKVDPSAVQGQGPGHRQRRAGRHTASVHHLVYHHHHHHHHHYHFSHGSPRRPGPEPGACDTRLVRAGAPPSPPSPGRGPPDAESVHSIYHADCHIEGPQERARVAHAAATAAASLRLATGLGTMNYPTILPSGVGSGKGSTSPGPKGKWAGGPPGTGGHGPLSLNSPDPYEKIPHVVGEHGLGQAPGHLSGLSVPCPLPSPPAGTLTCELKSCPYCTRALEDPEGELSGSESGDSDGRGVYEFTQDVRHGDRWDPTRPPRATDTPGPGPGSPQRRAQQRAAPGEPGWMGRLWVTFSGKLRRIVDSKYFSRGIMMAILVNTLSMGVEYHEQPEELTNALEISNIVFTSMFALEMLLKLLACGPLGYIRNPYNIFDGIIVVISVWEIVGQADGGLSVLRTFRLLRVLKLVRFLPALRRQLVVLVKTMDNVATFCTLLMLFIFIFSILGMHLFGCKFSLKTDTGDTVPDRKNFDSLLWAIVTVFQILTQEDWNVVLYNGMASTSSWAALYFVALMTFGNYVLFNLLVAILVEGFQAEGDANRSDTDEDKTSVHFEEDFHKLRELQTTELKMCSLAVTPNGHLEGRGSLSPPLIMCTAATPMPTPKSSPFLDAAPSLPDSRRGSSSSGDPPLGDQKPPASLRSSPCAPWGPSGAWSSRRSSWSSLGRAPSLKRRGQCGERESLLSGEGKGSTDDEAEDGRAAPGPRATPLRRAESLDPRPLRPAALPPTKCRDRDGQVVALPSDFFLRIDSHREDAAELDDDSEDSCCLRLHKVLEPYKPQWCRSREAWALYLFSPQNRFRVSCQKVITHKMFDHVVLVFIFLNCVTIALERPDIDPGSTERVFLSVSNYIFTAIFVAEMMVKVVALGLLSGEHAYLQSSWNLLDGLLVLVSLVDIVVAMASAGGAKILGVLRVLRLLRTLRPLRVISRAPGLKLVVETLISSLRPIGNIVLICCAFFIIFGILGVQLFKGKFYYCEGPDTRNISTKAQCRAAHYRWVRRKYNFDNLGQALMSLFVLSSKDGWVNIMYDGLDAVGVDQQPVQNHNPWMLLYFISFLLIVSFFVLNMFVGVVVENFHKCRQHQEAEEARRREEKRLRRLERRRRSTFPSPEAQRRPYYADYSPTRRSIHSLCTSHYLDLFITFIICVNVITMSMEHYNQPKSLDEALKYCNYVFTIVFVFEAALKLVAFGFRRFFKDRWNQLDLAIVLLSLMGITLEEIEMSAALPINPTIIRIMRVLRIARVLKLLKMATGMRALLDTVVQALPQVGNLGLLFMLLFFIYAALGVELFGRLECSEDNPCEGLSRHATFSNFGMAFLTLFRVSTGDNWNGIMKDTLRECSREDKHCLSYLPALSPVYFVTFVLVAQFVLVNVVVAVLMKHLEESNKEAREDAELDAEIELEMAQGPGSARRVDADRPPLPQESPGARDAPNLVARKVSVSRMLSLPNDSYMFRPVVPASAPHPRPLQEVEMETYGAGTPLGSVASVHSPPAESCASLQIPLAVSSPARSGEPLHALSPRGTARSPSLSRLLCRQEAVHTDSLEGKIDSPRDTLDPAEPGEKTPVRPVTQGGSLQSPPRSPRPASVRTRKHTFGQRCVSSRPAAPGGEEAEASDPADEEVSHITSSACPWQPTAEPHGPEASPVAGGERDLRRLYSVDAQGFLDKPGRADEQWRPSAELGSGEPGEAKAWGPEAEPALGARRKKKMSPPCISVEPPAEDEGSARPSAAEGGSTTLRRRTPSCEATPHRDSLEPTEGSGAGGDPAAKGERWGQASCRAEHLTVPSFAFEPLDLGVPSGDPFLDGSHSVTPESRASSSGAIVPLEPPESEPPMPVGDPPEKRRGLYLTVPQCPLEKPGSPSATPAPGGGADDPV
NFkB transloc pot = enhances IL-1B driven NFkB nuclear translocation; HUVEC IL-1B NFkB p65 nuclear translocation imaging; 94,000 compounds, 0.3% hits; AID 819; activation, % at 2 µM;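 active = activation above 40%, about the mean plus 3 SD, also judged a hit on visual image review; inconclusive = activation above 40% but not a hit on visual review; inactive = activation not above 40% and no visual hit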;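 note: percent activation is computed from the nuclear over cytoplasmic p65 intensity ratio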
A number is an active result; . = inactive; ? = inconclusive; / = no result given.

SMILES | IL1B cytotox | sEH inh | sEH activator | IL1B NFkB inh | Cav3 T inh | NFkB transloc pot
CCCN(Cc1cc2cccc(C)c2[nH]c1=O)C(=O)c1cccc(OC)c1 | 91.7 | . | . | 94.8 | . | .
O=C(OCC#CCSc1nnc(-c2cccc3ccccc23)o1)c1cccs1 | . | . | . | . | -4.7 | .
CCCN1C(=O)/C(=C/c2c(NCCCOC(C)C)nc3c(C)cccn3c2=O)SC1=S | / | . | . | / | . | /
Cc1[nH]nc2c1C(c1cccc(OC(=O)N3CCOCC3)c1)C(C#N)=C(N)O2 (centres undefined) | . | . | . | . | . | .
O=C(NCCNC(=O)c1cc(OCC(F)(F)F)ccc1OCC(F)(F)F)Nc1ccc(OC(F)(F)F)cc1 | . | . | . | . | . | .
COc1ccccc1N1CCN(C(=O)COc2ccc(C)cc2Br)CC1 | . | . | . | . | . | .
Cc1ccc(OCC(=O)N2CCCCC2)c(Br)c1 | 87 | . | . | 97 | . | .
Clc1ccc(C(c2nnnn2C2CCCCC2)N(Cc2cccnc2)Cc2ccco2)cc1 (centres undefined) | . | . | . | . | -3.9 | .
COc1ccc(-n2c(SCC(=O)Nc3nc(C)cs3)nnc2-c2ccoc2C)cc1 | . | . | . | . | -6.54 | .
Fc1cccc(CCN2C(=S)NC[C@@H]2CC2CCCCC2)c1 | / | / | / | / | . | /
CCOC(=O)c1c(C)[nH]c(C(=O)CN2CCOCC2)c1C | / | / | / | / | . | /
CS(=O)c1nc(-c2ccc(Br)cc2)cc(-c2ccccc2)c1C#N (centres undefined) | / | / | / | / | . | /
COc1ccc(OC)c(C2=NO[C@@H]3C(=O)N(c4cc(Cl)ccc4OC)C(=O)[C@H]23)c1 | . | . | . | . | . | .
O=C(CC1NCCNC1=O)OCCCc1ccccc1 (centres undefined) | . | . | . | . | / | .
Cc1noc(C)c1COc1ccc(C(=O)OCc2nnc(-c3ccc(Cl)cc3)o2)cc1 | . | . | . | . | -6.31 | .
C=CCc1cccc(C2Nc3ccccc3C(=O)N2O)c1O (centres undefined) | . | . | . | . | -9.81 | .
O=C(CN1C(=O)c2ccccc2C1=O)OC(C(=O)c1ccc(Cl)cc1)c1ccccc1 (centres undefined) | . | . | . | . | . | .
Clc1ccccc1Cn1nnc2c(N3CCCC3)ncnc21 | . | . | . | . | . | .
CC1=CC(C)(C)N2C(=O)C3(C(C#N)=C(N)Oc4cc(O)ccc43)c3c(C)c(C)cc1c32 (centres undefined) | . | . | . | . | -4.1 | .
O=c1cc(-c2ccccc2)nc2nc(SCc3ccccc3)[nH]n12 | . | . | . | . | -4.55 | .
COC(=O)c1c(NC(=O)CSc2nnc(-c3ccco3)n2Cc2ccccc2)sc(C)c1C | . | . | . | . | -4.5 | .
CCc1ccccc1NC(=O)c1cc2sccc2n1C | . | . | . | . | -2.4 | .
CN(C)S(=O)(=O)c1ccc(N2CCCC2)c(C(=O)NC(c2ccccc2)c2ccccc2)c1 | . | . | . | . | -4.3 | .
CC1CCCN(S(=O)(=O)c2ccc(C(=O)Nc3nnc(-c4ccccc4Cl)o3)cc2)C1 (centres undefined) | . | 82 | . | . | -7.3 | .
CCOc1ccc(NC(=O)c2cc3cc4ccc(OC)cc4nc3o2)cc1 | . | . | . | . | . | .
SMILES | IL1B cytotox | sEH inh | sEH activator | IL1B NFkB inh | Cav3 T inh | NFkB transloc pot
COC(=O)CSC1=C(C#N)C(c2ccc(C(C)C)cc2)CC(=O)N1 (centres undefined) | . | . | . | . | . | .
COC(=O)CSc1ncc(OC)c(OC)n1 | / | / | / | / | . | /
Cc1ccnc(SCCn2c(N3CCN(Cc4ccccc4)CC3)nc3c2c(=O)[nH]c(=O)n3C)n1 | . | . | . | . | . | .
Cc1ccc(N2C(=O)c3cccc4c(N5CCN(C)CC5)ccc(c34)C2=O)c2cccnc12 | . | . | . | . | -4.3 | .
COC(=O)C1C2C=CC3(CN(c4ccc(Cl)c(F)c4)C(=O)C13)O2 (centres undefined) | / | / | / | / | . | /
Cc1ccc(S(=O)(=O)N2CCCC2)cc1S(=O)(=O)N1CCCC1 | . | . | . | . | . | .
CC(C)CCN1CC(C(=O)N2CCN(c3ccc(F)cc3)CC2)CC1=O (centres undefined) | 75.8 | . | . | . | . | .
CCn1c(CNc2ccc(F)cc2)nnc1SCC(=O)N1CCCc2ccccc21 | . | . | . | . | . | .
COc1ccc2nc(N3CCCC3)c(C#N)cc2c1 | . | . | . | . | -3.56 | .

Compound activity: PubChem, several laboratories
